Hits are enriched below; roughly 7.5% of the tested compounds scored in any of these assays.
ELG1 genotoxic – induces genotoxicity in HEK293T cells with luciferase-tagged ELG1 | HEK293T ELG1-luciferase reporter, luminescence, 16 h | AID 504466 | Potency, µM (series often up to 46 µM), for inactives: at the top dose activity change, positive = activation, most hits filed as activators | 330,000 compounds, 1.3% hits; further: % of control where 0% means no effect; nearly all actives have a fitted effect of over 60% in size
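HEK293T cells expressing luciferase-tagged ELG1 were treated with compound or DMSO for 16 hr at 37°C. Luciferase activity was then read after 30 min with ONE-Glo at room temperature; rising signal flags genetic stress.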
FLuc counter – counter-screen for miR-21 project: firefly luciferase inhibitors or activators; purified FLuc, Km substrates, luminescence inhibition; Potency, µM (top dose mostly 57.5 µM), for the others: top-dose activity change, negative = inhibition, most hits filed as inhibitors; P08659; 360,000 compounds, 6.9% hits;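 further: plate controls were vehicle for no effect and reference inhibitor for full effect; nearly all actives have a fitted effect of over 55% in size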
Target sequence (P08659 whole entry, looked up): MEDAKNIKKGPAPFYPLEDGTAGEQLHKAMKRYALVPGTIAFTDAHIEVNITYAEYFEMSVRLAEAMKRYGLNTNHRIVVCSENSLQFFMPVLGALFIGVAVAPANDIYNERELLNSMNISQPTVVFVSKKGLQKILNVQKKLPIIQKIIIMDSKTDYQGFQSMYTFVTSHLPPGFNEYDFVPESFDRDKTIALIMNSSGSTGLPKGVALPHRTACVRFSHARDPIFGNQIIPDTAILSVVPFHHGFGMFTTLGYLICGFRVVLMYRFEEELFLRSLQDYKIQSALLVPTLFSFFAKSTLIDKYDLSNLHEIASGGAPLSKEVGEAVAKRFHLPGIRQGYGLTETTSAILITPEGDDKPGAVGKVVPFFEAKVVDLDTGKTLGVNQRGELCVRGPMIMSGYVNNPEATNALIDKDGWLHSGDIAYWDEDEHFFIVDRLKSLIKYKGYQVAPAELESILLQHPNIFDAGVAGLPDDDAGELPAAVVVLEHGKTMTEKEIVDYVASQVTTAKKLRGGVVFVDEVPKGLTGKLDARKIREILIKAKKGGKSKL
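Purified P. pyralis luciferase, 10 nM final, with Km-level 10 uM D-luciferin and 10 uM ATP in 50 mM Tris acetate pH 7.5, 10 mM Mg acetate, 0.01% Tween-20, 0.05% BSA; 6-point qHTS titration about 60 µM downward; luminescence read.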
Rab9 promoter act – activators of Rab9 promoter. Huh7 Rab9 promoter-luciferase reporter, luminescence, 24 h. Potency, µM (series often up to 9.22 µM), without a hit: at the highest dose activation, negative = inhibition, hits mostly activators. 320,000 compounds, 2.8% hits. AID 485297; further: % of control where 0% means no effect; nearly all actives have a fitted effect of over 60% in size
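Huh7 cells stably carrying a Rab9 promoter-luciferase reporter, 1500 cells per well in OP-MEM I with 10% FBS, treated with compound 24 hours at 37C. Luciferase activity read by luminescence after 10 minutes with Amplite reagent.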
SMN2 splice enh – enhancers of SMN2 splice variant expression; HEK293 SMN2-luciferase splicing reporter, luminescence, 30-36 h; Potency, µM (top dose mostly 46.1 µM), for inactives: top-dose activity change, positive = activation, usual class: activators; 210,000 compounds, 2.8% hits; further: % of control where 0% means no effect; nearly all actives have a fitted effect of over 55% in size
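HEK293 cells carry an SMN2 minigene-luciferase reporter in which exon 7 inclusion puts luciferase in frame. Cells were seeded at 2000 cells/well, attached for 10-12 hours, then exposed to compounds for 30-36 hours at 37C before ONE-Glo luminescence.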
NPC1 prom act – activators of NPC1 promoter; 320,000 compounds, 2.4% hits; Huh7 NPC1 promoter luciferase reporter, 24 h; Potency, µM (titrated, usually from 9.22 µM), inactives show at the top dose activation, most hits filed as activators; further: % of control where 0% means no effect; nearly all actives have a fitted effect of over 60% in size
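In 1536-well qHTS, Huh7 cells harboring an NPC1 promoter–luciferase construct received compound for 24 h; activation was quantified by luminescence following luciferase reagent addition.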
Numbers without * were called inactive; ? = inconclusive; . = no result given; ! = repeats disagree; [ ] = remark or other dose. The call rests on the fitted dose curve; in most records, active means well fitted curve in the direction sought with a large enough effect; inconclusive means small, poorly fitted or top-dose-only effect, or another doubt; inactive means no such curve, though single readings can be large; an effect the other way counts as inactive or inconclusive. Potency means the concentration at half of the fitted maximal effect.

SMILES	ELG1 genotoxic	FLuc counter	Rab9 promoter act	SMN2 splice enh	NPC1 prom act
COc1ccc(C(=O)c2sc(Nc3ccccc3)nc2N)cc1OC	-6%	?	-2%	.	-14%
Cc1c(NC(=O)C(C)OC(=O)/C=C/c2ccc3c(c2)OCO3)c(=O)n(-c2ccccc2)n1C (configuration not stated)	8%	15µM*	7%	7%	0%
Nc1ccc(-c2nc3ccc(N)cc3o2)cc1	21µM*	1.5µM*	?	?	?
COC(=O)c1ccc(OC(=O)/C=C/c2ccco2)cc1	3%	2.4µM*	1%	.	0%
O=C(CC1C(=O)OCCN1Cc1ccccc1)Nc1cccc(Cl)c1 (configuration not stated)	.	3%	.	-9%	.
Cc1nonc1NC(=O)c1oc2ccc(F)cc2c1C	14%	-1%	?	.	?
COc1ccccc1/C=N/NC(=O)CNC(=O)c1ccccc1	-3%	?	-1%	.	4%
O=C(NCc1ccc(Cl)cc1)C1CCCCN1S(=O)(=O)c1ccccc1 (configuration not stated)	-6%	1%	-2%	.	0%
C=CCN1c2ccccc2[C@]23C[C@@H](C(=O)OC)N(S(=O)(=O)CCCC)C2=NC(C(=O)OC)=C(C(=O)OC)[C@H]13	.	.	.	-6%[9.22 µM]	.
O=C(Cn1nnc(-c2ccccc2Cl)n1)N1CCCCC1	?	17µM*	4µM*	.	?
CN(C)c1ccc(/C=N/N=C/c2ccccc2O)cc1	?	0.3µM*	0.56µM*	-44%	0.45µM*
COc1ccc(-c2nnc(NC(=O)c3cccs3)s2)c(OC)c1	?	?	0%	.	4%
Brc1ccc(CNc2ccc3ncccc3c2)cc1	?	11µM*	27%	.	?
C=CCSC1=N/C(=C\C=C\c2ccco2)C(=O)S1	1%	13µM*	2%	7%	6%
Nn1c(SCc2ccccn2)nncc1=O	-10%	1%	-8%	-4%	1%
O=C(Nc1cccc(-c2nc3ccccc3o2)c1)C(F)(F)F	.	?	.	2%	.
CCN1CCN(Cc2ccc(NC(=O)Nc3ccc(OC)cc3)cc2)CC1	?	?	28%	19%	17%
COc1cc(OC)c(NC(=O)C2CCCN(c3ncnc4c3nc3n4CCCCC3)C2)cc1Cl (configuration not stated)	.	-16%	.	.	.
Cc1ccc(NC(=O)CNC(=O)COc2ccccc2)nc1	1%	4%	2%	.	-2%
CCN1C(=O)/C(=C/C=C2/CCCN2C)OC1=S	?	?	?	.	3.2µM*
C/C(=N\Nc1ccc(C(=O)O)cc1)c1ccc(S(=O)(=O)NCc2ccco2)cc1	10%	17µM*	?	.	19%
COc1cccc(C(=O)NNS(=O)(=O)c2ccc(C)cc2)c1	-4%	4%	3%	.	-4%
COc1cc(Cl)c(C)cc1Nc1ncnc2c1nc1n2CCCC1	.	2%	.	.	.
CC(C)CN=C(N)N=C(N)N	.	.	.	-9%[9.22 µM]	.
Cc1cc(OCCCCn2ccnc2)cc(C)c1Cl	-1%	3%	2%	-59%	-1%
SMILES	ELG1 genotoxic	FLuc counter	Rab9 promoter act	SMN2 splice enh	NPC1 prom act
CC(C)c1cc(C(=O)N/N=C/c2c[nH]c3ccccc23)n[nH]1	5%	24µM*	16%	.	13%
O=C(N/N=C/c1cccs1)c1n[nH]c2c1CCCC2	?	0.85µM*	0.1µM*	.	?
N#C/C(=N\Nc1ccccc1)C(N)=S	-14%	-3%	-2%	.	-1%
CCOc1ccc(NC(=O)Nc2ccccc2SC)cc1	?	2.7µM*	?	.	4µM*
CC(=O)c1ccc(NC(=O)CN2C(=O)/C(=C/C=C/c3ccccc3)SC2=S)cc1	4%	?	3%	22%	-1%
Cc1ccc(NC(=O)c2cc(-c3ccccc3)nn2-c2ccccc2)cc1	-1%	-2%	2%	-30%	0%
O=C(NCCCN1CCCCC1)c1cc(Sc2ccc(Cl)cc2)nc2ccccc12	.	-3%	.	.	.
O=C(Nc1cccc(-c2nc3ccccc3s2)c1)c1cc(=O)c2ccccc2o1	13%	-4%	-1%	1%	0%
COc1ccc(Br)cc1CNC(=O)c1cnc2sc(N3CCCCCC3)nn2c1=O	.	-15%	.	.	.
O=C(COC(=O)COc1ccccc1Cc1ccccc1)Nc1cccnc1Cl	5%	-1%	0%	5.6µM*	-4%
Cc1ccc(NC(=O)CN2CCCCCC2)c(Br)c1	?	12µM*	4µM*	11%	4µM*
CC(C)(C)c1ccc(C(=O)NC(=S)NCc2ccco2)cc1	9%	19µM*	8%	.	19%
Cc1ccc(/C=N/NC(=O)c2n[nH]c3c2CCCC3)cc1	6.5µM*	2.4µM*	-6%	.	?
COc1ccc(NCc2cccn2-c2nnc(N3CCOCC3)s2)cc1OC	.	-14%	.	.	.
COC(=O)c1ccc(OCC(=O)c2ccc(O)cc2O)cc1	10%	6.7µM*	4%	-7%	?
O=C(Cn1ccc([N+](=O)[O-])n1)N1CCCCCC1	1%	-3%	0%	9%	0%
CN(C)c1ccc(C(=O)n2nnc3ccccc32)cc1	?	0.13µM*	2%	2%	5%
COc1cccc(C(=O)Nc2ccc(N3CCN(S(C)(=O)=O)CC3)cc2)c1	15%	-18%	25%	16%	29%
CCn1c(SCc2nc3ccccc3s2)nnc1-c1cccs1	?	15µM*	?	?	18%
Cc1cccc(-c2nc3cc(NC(=O)COc4ccccc4F)ccc3o2)c1	.	5%	.	.	.
Cc1nc(-c2cc(-c3nc(-c4ccc(C(F)(F)F)cc4)no3)no2)cs1	-2%	3%	0%	.	-3%
CCOc1ccc(-c2cnc3ccccc3n2)cc1	0.52µM*	0.17µM*	4%	.	?
C/C(=N/Nc1ccccc1[N+](=O)[O-])c1ccc(C)c([N+](=O)[O-])c1	9%	-1%	?	.	3.2µM*

Screening data (PubChem BioAssay)
